Source: PubChem BioAssay (Broad Institute)
Rows were chosen to be rich in hits. Some 2.4% of all compounds tested hit in one or more screens of this group.
C diff growth = C. difficile growth inhibition. Clostridium difficile clinical isolate growth, OD600, 24 h; active compounds read low. growth activity, negative = inhibition, % at 16 µg/mL (by protocol). 0.25% of 86,000 active. AID 1259249;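 active means mean growth activity at or below -80% and every replicate also at or below -80%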;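 further: 0% = DMSO wells and -100% = levofloxacin 16 µg/mL wells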
Pf Dd2 inh = blocks growth of Plasmodium falciparum Dd2 parasites. P. falciparum Dd2 growth, SYBR Green, 72 h; active compounds read low. activity change, % at 10 µM. 2.3% of 94,000 active. AID 1159554; in the data active means activity change below about -80%
The depositor's hits bear a star; ? = inconclusive; . = no result shown; ! = not active in a repeat.

SMILES	C diff growth	Pf Dd2 inh
O=C(C[C@@H]1CC[C@H]2[C@@H](COC[C@H](O)CN2C(=O)Nc2ccc(F)cc2)O1)NCC1CC1	29	-3
Cc1cccc(-c2ccc([C@H]3[C@@H](CO)N4CCCCN(S(=O)(=O)c5cccc(C)c5)C[C@H]34)cc2)c1	36	-85*
C[C@@H]1CN([C@H](C)CO)C(=O)c2cccc(NC(=O)Nc3cccc4ccccc34)c2O[C@@H]1CN(C)C(=O)NC1CCCCC1	48	-77
OC[C@@H]1Nc2ccc(-c3ccccc3)cc2[C@@H]2[C@H]1CCN2Cc1ccccc1F	-7	-16
C[C@@H]1CN([C@@H](C)CO)C(=O)c2cc(NC(=O)Nc3cccc4ccccc34)ccc2O[C@@H](C)CCCCO[C@@H]1CN(C)C(=O)C1CCCCC1	4	-88*
C[C@@H]1CCCCO[C@H](CN(C)S(=O)(=O)c2ccc(Cl)cc2)[C@@H](C)CN([C@H](C)CO)C(=O)c2cc(NC(=O)c3ccccc3)ccc2O1	4	-78
C[C@@H]1CN([C@H](C)CO)C(=O)c2cc(NC(=O)Nc3cccc4ccccc34)ccc2O[C@@H](C)CCCCO[C@@H]1CN(C)S(=O)(=O)c1cn(C)cn1	21	-88*
COc1ccc(CN(C)C[C@H]2Oc3c(NS(=O)(=O)c4ccc(C)cc4)cccc3C(=O)N([C@@H](C)CO)C[C@H]2C)cc1	-8	-69
Cc1ccc(S(=O)(=O)Nc2ccc3c(c2)C(=O)N([C@H](C)CO)C[C@@H](C)[C@H](CN(C)S(=O)(=O)c2cn(C)cn2)OCCCC[C@@H](C)O3)cc1	-1	-1
CNC[C@H]1Oc2ccc(NC(=O)Nc3ccc(OC)cc3)cc2CC(=O)N([C@H](C)CO)C[C@@H]1C	-2	0
C[C@H]1CCCCO[C@@H](CN(C)S(=O)(=O)c2cccs2)[C@@H](C)CN([C@@H](C)CO)C(=O)c2cc(NC(=O)Nc3ccc(C(F)(F)F)cc3)ccc2O1	-10	-89*
CCC(=O)N1CC2(C1)CN(C(C)=O)[C@@H](CO)c1[nH]c3cc(OC)ccc3c12	-3	18
CCCNC(=O)C[C@@H]1CC[C@@H]2[C@H](COC[C@H](O)CN2C(=O)Nc2ccc(Cl)c(Cl)c2)O1	-102*!	0
CCCN(C)C[C@@H]1OCCCC[C@H](C)Oc2ccc(NC(=O)Nc3cccc4ccccc34)cc2C(=O)N([C@H](C)CO)C[C@@H]1C	34	-88*
C[C@@H]1CN([C@@H](C)CO)C(=O)Cc2cc(NC(=O)Nc3ccc4c(c3)OCO4)ccc2O[C@H]1CN(C)C(=O)Nc1ccc(C(F)(F)F)cc1	5	-32
O=C(C[C@H]1C[C@H]2c3cc(NC(=O)c4cccnc4)ccc3O[C@H]2[C@@H](CO)O1)NC1CCCCC1	-6	0
COc1ccccc1C#Cc1ccc([C@H]2[C@@H](CO)N(C(=O)C3CC3)[C@H]2C#N)cc1	15	?
O=C(c1cccc(F)c1)N1CC(=O)N2[C@H](CO)[C@H](c3ccc(-c4cccnc4)cc3)[C@H]2C1	1	-86*
O=C(NC[C@@H]1N[C@@H](CO)[C@H]1c1ccc(C2=CCCCC2)cc1)c1cccc(F)c1	-81*	-4
CO[C@H]1CN(C)C(=O)c2cc(NS(=O)(=O)c3ccccc3)ccc2OC[C@H](C)N(Cc2ccccn2)C[C@H]1C	0	-24
CO[C@@H]1CN(C)C(=O)c2cc(NC(C)=O)ccc2OC[C@H](C)N(Cc2cccnc2)C[C@@H]1C	-1	14
C[C@H]1CN([C@@H](C)CO)C(=O)c2cccc(NC(=O)Nc3cccc4ccccc34)c2O[C@H]1CN(C)S(=O)(=O)c1cn(C)cn1	-3	-4
COc1ccccc1-c1cnc2c(c1)C(=O)N([C@@H](C)CO)C[C@H](C)[C@@H](CN(C)Cc1cncnc1)O2	7	-13
C[C@@H]1CCCCO[C@@H](CN(C)C(=O)Nc2ccc(C(F)(F)F)cc2)[C@H](C)CN([C@@H](C)CO)C(=O)c2cc(NC(=O)c3ccccc3)ccc2O1	0	-19
C[C@@H]1CCCCO[C@@H](CN(C)C(=O)Nc2ccc(F)cc2)[C@@H](C)CN([C@H](C)CO)C(=O)c2cc(NC(=O)CCCN(C)C)ccc2O1	-18	63
SMILES	C diff growth	Pf Dd2 inh
C/C=C/c1cccc(-c2nc(C(=O)NCc3ccncc3)cc3c2[C@H](CCO)N([S@@](=O)C(C)(C)C)C3)c1	.	-23
C[C@H](CO)N1C[C@H](C)[C@@H](CN(C)CC2CCCCC2)OCCCC[C@H](C)Oc2ccc(NS(=O)(=O)c3ccc(F)cc3)cc2C1=O	2	-33
C[C@@H]1CCCCO[C@H](CN(C)S(=O)(=O)c2ccc(F)cc2)[C@H](C)CN([C@@H](C)CO)C(=O)c2cc(NC(=O)Nc3ccc4c(c3)OCO4)ccc2O1	-13	-81*
C[C@@H]1CCCCO[C@@H](CN(C)C)[C@@H](C)CN([C@H](C)CO)C(=O)c2cc(NC(=O)CCCCCC(=O)Nc3ccccc3N)ccc2O1	0	25
O=C(NCC1CC1)[C@@H]1[C@@H](CO)[C@@H]2Cn3c(ccc(-c4ccccc4)c3=O)[C@@H]2N1CC1CC1	0	-7
OC[C@@H]1[C@@H](c2ccccc2)C2(CN(Cc3ccccc3F)C2)N1Cc1ccccc1F	39	-88*
COc1ccc(NC(=O)N2C[C@@H]3N[C@H](C2)C3c2ccc(-c3cccc(F)c3)cc2)cc1 (stereo partly drawn)	3	-33
COc1ccc(NC(=O)Nc2ccc3c(c2)C(=O)N([C@H](C)CO)C[C@H](C)[C@H](CN(C)S(C)(=O)=O)O3)cc1	-5	17
CC(C)NC(=O)Nc1ccc2c(c1)C(=O)N([C@H](C)CO)C[C@H](C)[C@H](CN(C)S(=O)(=O)c1ccc(Cl)cc1)OCCCC[C@@H](C)O2	9	-68
CC(=O)N1CC[C@H]2[C@H](CO)Nc3ccc(C#Cc4ccccc4F)cc3[C@H]21	-7	-21
C[C@H]1CCCCO[C@@H](CN(C)CC2CCCCC2)[C@@H](C)CN([C@@H](C)CO)C(=O)c2cc(NC(=O)Nc3ccccc3)ccc2O1	4	-83*
COc1ccc2c3c(n(C)c2c1)[C@H](CO)N(Cc1ccccc1F)CC31CCN(CC2CC2)CC1	4	-90*
C[C@@H]1CN([C@H](C)CO)C(=O)c2cc(NC(=O)Cc3ccccc3)ccc2O[C@@H](C)CCCCO[C@@H]1CN(C)S(=O)(=O)c1ccccc1	.	-81*
O=C(NCC[C@@H]1CC[C@H](NC(=O)c2ccncc2)[C@H](CO)O1)Nc1ccc(Cl)cc1	14	13
C[C@@H]1CN([C@@H](C)CO)C(=O)c2c(c3ccccc3n2C)-c2ccccc2CO[C@H]1CN(C)Cc1ccc(-c2ccccc2)cc1	53	-37
Cc1ccc(S(=O)(=O)N(C)C[C@@H]2OCCCC[C@@H](C)Oc3ccc(NC(=O)Nc4ccc5c(c4)OCO5)cc3C(=O)N([C@@H](C)CO)C[C@@H]2C)cc1	.	-83*
CCCc1cn([C@@H]2C[C@@H]3O[C@H](CO)CC[C@@H]3O[C@@H]2CCc2ccc(-c3cccc(OC)c3)cc2)nn1	-16	-87*
COc1ccc(S(=O)(=O)Nc2ccc3c(c2)CC(=O)N([C@H](C)CO)C[C@H](C)[C@@H](CN(C)Cc2ccc(C(=O)Nc4ccccc4N)cc2)O3)cc1	-5	-85*
CN1[C@@H]2c3ccc(-c4cccc(F)c4)c(=O)n3C[C@H]1[C@H](CO)[C@H]2C(=O)NCc1ccccc1	3	.
C[C@H](CO)N1C[C@H](C)[C@H](CN(C)Cc2ccc(C(=O)Nc3ccccc3N)cc2)OCCCC[C@H](C)Oc2ccc(NC(=O)C3CCCCC3)cc2C1=O	7	-92*
C[C@@H]1CCCCO[C@H](CN(C)S(=O)(=O)c2ccc(Cl)cc2)[C@@H](C)CN([C@@H](C)CO)C(=O)c2cc(NC(=O)C3CCCCC3)ccc2O1	-1	-81*
